{
  "source": "PubChem BioAssay (NCI)",
  "note": "About 83,000 compounds went through this panel and 20% of them were active in at least one assay; those are over-represented in the sample as a whole.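 Activity criterion: percent growth below 10, measured after cells in 96-well plates were exposed to a single compound concentration for 48 hours.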 Values without a mark were called inactive. Active and inactive are the calls of the source.",
  "data": [
    {"system": "HT29 colon", "assay": "NCI-60 one-dose screen, 48 h (100 = growth as untreated, 0 = no growth, -100 = all killed)", "conditions": "10 µM unless noted", "values": [
      {"smiles": "O=C(Nc1ccc(CN2CCOCC2)c(C(F)(F)F)c1)c1nc2ccc3[nH]ncc3c2c2c1CCCC2", "growth": "74.8%"},
      {"smiles": "CC(C)[C@H]1CCC2=C3CC[C@]45OC(=O)[C@@]6(CCC(C)(C)C[C@H]64)CC[C@@]5(C)[C@]3(C)CC[C@@]21C", "growth": "42.2% [100 µM]"},
      {"smiles": "Cc1ccc2c(c1)/C(=N\\N=C/c1cn(C(C)C)c3ccccc13)C(=O)N2", "growth": "11.3%"},
      {"smiles": "COc1ccc(C(=O)c2nccc3cc(OC)c(OC)cc23)cc1OC", "growth": "113%"},
      {"smiles": "Nc1cc(C(=O)O)[nH]c(=S)n1", "growth": "101%"},
      {"smiles": "CC1(C)CC[C@]2(C(=O)O)CC[C@]3(C)C(=CC[C@@H]4[C@@]5(C)C/C(=C/c6cccnc6)[C@H](O)C(C)(C)[C@@H]5CC[C@]43C)[C@@H]2C1", "growth": "-79.4% [100 µM] (active)"},
      {"smiles": "ClC1=C(Cl)C(Cl)=C(Cl)C1=Cc1ccccc1", "growth": "-30.1% (active)"},
      {"smiles": "CCCCC(CCCCCC(CCCC)C1NC(C)Cc2cc(OC)c(OC)cc21)C1NC(C)Cc2cc(OC)c(OC)cc21", "note": "(stereo not drawn)", "growth": "-86.3% (active)"},
      {"smiles": "COc1ccccc1S(=O)Nc1ccccc1", "note": "(stereo not drawn)", "growth": "91.4%"},
      {"smiles": "Cc1cnc(N)nc1OCC(C)(C)CNC(=O)c1cccc(-c2ccc(S(=O)(=O)Nc3ccc4c(c3)N(C(=O)C3CC3)CCC4)cc2)c1", "growth": "42.1%"},
      {"smiles": "C=C(C)[C@@H]1CC[C@]2(COC(=O)c3ccccc3C(=O)O)CC[C@]3(C)[C@H](CC[C@@H]4[C@@]5(C)CC[C@H](OC(=O)c6ccccc6C(=O)O)C(C)(C)[C@@H]5CC[C@]43C)[C@@H]12", "growth": "64.3% [100 µM]"},
      {"smiles": "Cc1cc(N2CCCCCC2)nc(N2CCN(CC(=O)Nc3ccc4c(ccn4Cc4ccccc4)c3)CC2)n1", "growth": "6.45% (active)"},
      {"smiles": "CC1(C)C(=O)/C(=C\\c2cccnc2)C[C@]2(C)[C@H]3CC[C@@H]4[C@H]5[C@H](C(=O)/C=C/c6cccnc6)CC[C@]5(C(=O)O)CC[C@@]4(C)[C@]3(C)CC[C@@H]12", "growth": "-72% [100 µM] (active)"},
      {"smiles": "CCN(CC)CCSC(=O)C(O)(c1ccccc1)C1CCCC1", "note": "(stereo not drawn)", "growth": "114%"},
      {"smiles": "O=C(NNc1ccc(-c2ccccc2)nn1)c1ccccc1", "growth": "107%"},
      {"smiles": "Cc1cc2c(C(C)C)c(O)c(O)c(C=NCc3ccoc3)c2c(O)c1-c1c(C)cc2c(C(C)C)c(O)c(O)c(C=NCc3ccco3)c2c1O", "growth": "31.2%"},
      {"smiles": "c1ccc(-c2nnc(-c3c[nH]c4ncccc34)s2)cc1", "growth": "106%"},
      {"smiles": "Cc1ccc(-c2cc(-c3ccc(C)cc3)nc(NCCNc3ccnc4cc(Cl)ccc34)n2)cc1", "growth": "-36% (active)"},
      {"smiles": "Cn1cc(-c2noc(C(=O)c3cn(C)c4ncccc34)n2)c2ccccc21", "growth": "102%"},
      {"smiles": "Cc1cc(NN=C(c2ccc(O)cc2)c2ccc(O)cc2)c([N+](=O)[O-])cc1[N+](=O)[O-]", "growth": "91.5%"},
      {"smiles": "O=C(C[n+]1ccn(CC(OCc2ccc(Cl)cc2Cl)c2ccc(Cl)cc2Cl)c1)c1ccc(F)cc1", "note": "(stereo not drawn)", "growth": "-73.8% (active)"},
      {"smiles": "COc1cc(-c2nc(SCCC(C)C)nc(Nc3ccc(S(N)(=O)=O)cc3)c2C#N)cc(OC)c1OC", "growth": "2.83% (active)"},
      {"smiles": "CC(C)=CCC[C@](C)(O)[C@H]1CC[C@]2(C)[C@@H]1CC[C@@H]1[C@@]3(C)CC[C@H](OC(=O)CCC(=O)O)C(C)(C)[C@@H]3CC[C@]12C", "growth": "2.98% [100 µM] (active)"},
      {"smiles": "C=C(C)[C@@H]1CC[C@]2(C)[C@H](CC[C@@H]3[C@@H]([C@@](C)(O)CCC=C(C)C)CC[C@]32C)[C@@]1(C)CCC(=O)O", "growth": "2.65% [100 µM] (active)"},
      {"smiles": "O=C(CCN1CCCCC1)c1ccc2ccccc2c1", "growth": "99.7%"},
      {"smiles": "O=C(N/N=C/c1c(Cl)cccc1Cl)c1cccc(Nc2ccnc(C(F)(F)F)c2)c1", "growth": "96.7%"},
      {"smiles": "CCc1ccc(C2=C/C(=C/c3ccccc3)C(=O)N2CCc2ccc(S(N)(=O)=O)cc2)cc1", "growth": "117%"},
      {"smiles": "COc1cc2c(cc1OCCCCCOc1ccc(-n3c(C)nc4ccccc4c3=O)cc1)N=C[C@@H]1CCCN1C2=O", "growth": "-1.24% (active)"},
      {"smiles": "CCN(CCO)CCC(=O)c1ccc([N+](=O)[O-])cc1", "growth": "105%"},
      {"smiles": "COc1c(B(O)O)cccc1-c1nc2ccc3[nH]ncc3c2c2c1CCC2", "growth": "63.8%"},
      {"smiles": "Cc1ccc(-c2cc(O)c(-c3ccc(C)cc3C)cc2O)c(C)c1", "growth": "42.3%"},
      {"smiles": "C=C(C)[C@@H]1CC[C@]2(c3ncc(C)o3)CC[C@]3(C)[C@H](CC[C@@H]4[C@@](C)(CCC#N)[C@H](C(=C)C)CC[C@]43C)[C@@H]12", "growth": "-69.8% [100 µM] (active)"},
      {"smiles": "Nc1nc(Nc2ccccc2)c2ncn(Cc3ccc4c(c3)OCO4)c2n1", "growth": "20.6%"},
      {"smiles": "CC(=O)OC[C@]12CC[C@@H](C(=O)CBr)[C@@H]1[C@H]1CC[C@@H]3[C@@]4(C)CCCNC(C)(C)[C@@H]4CC[C@@]3(C)[C@]1(C)CC2", "growth": "-81.9% [100 µM] (active)"},
      {"smiles": "C[C@@H]1C[C@H]2C(=O)O[C@@H](C)[C@H](NC(=O)[C@H](Cc3cc(F)cc(F)c3)NC(=O)Nc3ccc(Cl)cc3F)C(=O)N3C[C@H](O)C[C@H]3C(=O)N3CCN(C)C[C@H]3C(=O)N[C@@H](C)C(=O)N2C1", "growth": "32.5%"},
      {"smiles": "COC(=O)C(=Cc1ccccc1[N+](=O)[O-])C(=O)OC", "growth": "21.3%"},
      {"smiles": "CC1Cc2c(Cl)ncnc2N(C)c2ccc(Cl)cc21", "note": "(stereo not drawn)", "growth": "-0.897% (active)"},
      {"smiles": "CC1(C(=O)O)CCC(N)(C(=O)O)C1(C)C", "note": "(stereo not drawn)", "growth": "103%"}
    ]}
  ]
}
